Sampled rows, rich in hits. Any-hit rate of the full collection: about 6.1%.
D3 antag – blocks the human D3 dopamine receptor. P35462. D3R cells, DiscoveRx beta-arrestin luminescence, antagonist mode; active compounds read low. max response, negative = inhibition, %. 360,000 compounds, 2.5% hits; in the data active = max response below about -50%
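Cells expressing the human receptor were seeded at 1500 cells/well, incubated overnight at 37 degrees C in 5% CO2, then exposed to library compounds with dopamine controls for 90 minutes at 37 degrees C before luminescent detection.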
D1 PAM – human D1 dopamine receptor positive modulation; HEK293 TREx D1 cells, calcium flux, dopamine EC20 potentiation; potentiation, % at 10 µM; 360,000 compounds, 0.036% hits; AID 504651; in the data active = potentiation above about 30%
DRD3 agonist – D3 dopamine receptor (human) agonism; P35462; D3R DiscoveRx beta-arrestin cells, luminescence, 90 min; max activation, %; 410,000 compounds, 0.58% hits; AID 652048; in the data active = max activation above about 30%
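Agonist mode: compounds and dopamine controls were applied to plated cells for 90 min at 37 degrees C after an overnight attachment at 1500 cells/well. Luminescent read-out followed 30 - 60 minutes at room temperature with DiscoveRx detection reagent.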
D1 ag – agonists of human D1 dopamine receptor; P21728; HEK293 T-REx D1 cells, calcium flux, agonist mode; activation, % at 2 µM; 360,000 compounds, 1% hits; in the data active = activation above about 30%
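Tetracycline-induced HEK293 TREx D1 cells, force-coupled to calcium signalling, were dye-loaded with a no-wash calcium kit. Compound was pin-added after a 10 s baseline. Fluorescence was read kinetically at 1 cycle/s for 180 s, with calcium rises flagged as agonism.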
ERG Ets-DNA blk – ERG Ets/DNA interaction inhibition. P11308. 370,000 compounds, 0.028% hits. Potency, µM (top dose mostly 76.9 µM), usual class: inhibitors. AID 624246. fluorescence polarization, His-ERG Ets domain / labelled DNA; active = well fitted inhibition curve with a large enough effect in the polarisation, with a control signal flat; the % refers to the polarisation;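 also: polarization taken with two DNA probes labelled with fluorescein and Texas red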
Target sequence (P11308 whole entry, looked up, the tested form may be a part): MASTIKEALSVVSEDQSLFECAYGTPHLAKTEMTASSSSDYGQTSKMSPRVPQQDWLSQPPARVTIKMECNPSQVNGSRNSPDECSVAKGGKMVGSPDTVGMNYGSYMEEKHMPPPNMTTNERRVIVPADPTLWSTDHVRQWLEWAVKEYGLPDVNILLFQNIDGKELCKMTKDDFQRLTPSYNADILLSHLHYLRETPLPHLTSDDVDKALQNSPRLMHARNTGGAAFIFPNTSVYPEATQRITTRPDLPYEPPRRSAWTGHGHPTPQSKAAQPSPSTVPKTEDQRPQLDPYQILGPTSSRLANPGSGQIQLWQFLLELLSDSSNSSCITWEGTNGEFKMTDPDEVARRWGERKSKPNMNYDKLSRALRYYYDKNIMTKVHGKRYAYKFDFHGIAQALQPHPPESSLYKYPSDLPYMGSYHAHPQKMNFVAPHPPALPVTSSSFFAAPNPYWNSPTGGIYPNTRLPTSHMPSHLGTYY
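His-tagged ERG Ets domain (1 uM in the protein solution; 300mM KCl, 50mM Tris-HCl, 1mM EDTA, 1mM DTT, pH 7.5) received compound, then a probe mix of 5 nM fluorescein-DNA and 100nM Texas-615-DNA. Fluorescence polarization was read for both dyes.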
D1 antag – antagonists of human D1 dopamine receptor | P21728 | HEK293 TREx D1 cells, calcium flux, dopamine EC80; active compounds read low | activity change, negative = inhibition, % at 10 µM | 360,000 compounds, 3.2% hits | AID 504652; in the data active = activity change below about -30%
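HEK293 T-REx cells expressing inducible, force-coupled D1 receptor; no-wash Ca dye, 30–90 min RT. Cmpd → 180 s read at 1 Hz → EC80 DA → 180 s read.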
Hits are given with their value.

O=C(Nc1ccc(N2CCN(C(=O)c3ccco3)CC2)cc1)c1cc(Br)ccc1Cl was read as D3 antag inactive, D1 PAM inactive, DRD3 agonist inactive, D1 ag inactive, ERG Ets-DNA blk inactive and D1 antag inactive.
Screening Cc1cc(C(F)F)n2nc(C(=O)Nc3ccc(F)cc3F)nc2n1 returned D3 antag -54, D1 PAM inactive, DRD3 agonist inactive, D1 ag inactive, ERG Ets-DNA blk inactive and D1 antag inactive.
`CCCCN(CCCC)S(=O)(=O)c1ccc(C(=O)Nc2sc3c(c2C(N)=O)CCN(CC)C3)cc1` gave D1 PAM inactive, DRD3 agonist inactive, D1 ag 78, ERG Ets-DNA blk inactive and D1 antag inactive.
For O=C1C(Cl)=C(NCCN2CCCCC2)C(=O)c2ccccc21 the results were D3 antag -63, D1 PAM inactive, DRD3 agonist inactive, D1 ag inactive, ERG Ets-DNA blk inactive and D1 antag inactive.
For C/C(=N\NC(=O)CSCc1ccccc1Cl)c1cc(O)ccc1O the results were D3 antag inactive, D1 PAM inactive, DRD3 agonist inactive, D1 ag inactive, ERG Ets-DNA blk inactive and D1 antag -37.
Screening Cc1c(Cl)cccc1-c1ccc(/C=C(\C#N)c2nc3ccccc3[nH]2)o1 returned D1 PAM inactive, DRD3 agonist inactive, D1 ag 58, ERG Ets-DNA blk inactive and D1 antag inactive.
`Nc1ccc(Br)c[n+]1Cc1cccc2cccnc12` gave D3 antag inactive, D1 PAM inactive, DRD3 agonist inactive, D1 ag inactive, ERG Ets-DNA blk inactive and D1 antag inactive.
Screening COc1ccc(OCC(=O)NCCNC(=O)c2ccccn2)cc1 returned D3 antag inactive, D1 PAM inactive, DRD3 agonist inactive, D1 ag inactive, ERG Ets-DNA blk inactive and D1 antag inactive.
O=C(COC(=O)C1CC(O)CN1C(=O)Oc1ccccc1)c1ccc(Br)cc1 (stereo unspecified) was read as D3 antag inactive, D1 PAM inactive, DRD3 agonist inactive, D1 ag inactive, ERG Ets-DNA blk inactive and D1 antag inactive.
Screening COc1cccc(NC(=S)N(CCN(C)C)Cc2cccs2)c1 returned D3 antag inactive, D1 PAM inactive, DRD3 agonist inactive, D1 ag inactive, ERG Ets-DNA blk inactive and D1 antag inactive.
CCCCNS(=O)(=O)CCNCc1ccc(OC)cc1 was read as D3 antag inactive, DRD3 agonist inactive and ERG Ets-DNA blk inactive.
For Cc1ccc(COC(=O)CCCN=C2NS(=O)(=O)c3ccccc32)cc1 the results were D3 antag inactive, D1 PAM inactive, DRD3 agonist inactive, D1 ag inactive, ERG Ets-DNA blk inactive and D1 antag inactive.
`O=c1c2[nH]c3cccc(Cl)c3c2ncn1CCN1CCCCC1` gave D3 antag inconclusive, D1 PAM inactive, DRD3 agonist inactive, D1 ag inactive, ERG Ets-DNA blk inactive and D1 antag inactive.
Screening COc1cccc(C2=CC(c3cc(OC)ccc3OC)n3nnnc3N2)c1 (stereo unspecified) returned D3 antag inconclusive, D1 PAM inactive, DRD3 agonist inactive, D1 ag inactive, ERG Ets-DNA blk inactive and D1 antag -42.
`CCc1ccc(CNC(=O)c2cc3cc(S(=O)(=O)N4CCCCC4)ccc3n2C)cc1` gave D1 PAM inactive, DRD3 agonist inactive, D1 ag inactive, ERG Ets-DNA blk inactive and D1 antag inactive.
For CCCCN(C)C(=O)c1cn(C)c2ccc(S(=O)(=O)N(C)C)cc2c1=O the results were D3 antag inactive, D1 PAM inactive, DRD3 agonist inactive, D1 ag inactive, ERG Ets-DNA blk inactive and D1 antag inactive.
`CCn1c(=NC(=O)c2ccc(N3C(=O)CCC3=O)cc2)sc2c(OC)ccc(OC)c21` gave D3 antag -76, DRD3 agonist inactive, D1 ag inactive, ERG Ets-DNA blk inactive and D1 antag inactive.
COc1ccc(NC(=O)CC(C)CC(=O)NCc2ccccc2)c(OC)c1 (stereo unspecified) was read as D3 antag inactive, D1 PAM inactive, DRD3 agonist inactive, D1 ag inactive, ERG Ets-DNA blk inactive and D1 antag inactive.
